Data from PubChem BioAssay AID1159580 (chemical genetic matrix, 2015).
Several values for one entry are separate records, joined by “and”; a condition that tells them apart may be missing. Identical values can stand only once. Screen size: about 5,500 compounds; about 2,000 (36%) were called active. Roughly 18% stayed inconclusive and do not appear here. No stated cut-off is given here; in the data, active means normalized growth mostly below about 0.91 (no sharp cut-off); inconclusive means no clear call, values can overlap the other calls; inactive means mostly above about 0.92. Some of the results follow.

Assay: chemical genetic growth profiling, strain panel (AID 1159580);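 further: tested at 20 µM; growth read once vehicle control cultures reached saturation at 30 °C; 1 = growth at the plate median or of vehicle wells; lower values mean less growth of the strain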
Settings: S. cerevisiae deletion strains, growth OD

Measured: normalized growth

CC(=O)Oc1ccc(/C=C/c2cc(OC(C)=O)cc(OC(C)=O)c2)cc1
active: locus YDR392W, strain spt3, active compounds read low 0.668
inactive: locus YAL021C, strain ccr4, active compounds read low 0.979 | locus YAL026C, strain drs2, active compounds read low 0.984 | locus YAL030W, strain snc1, active compounds read low 0.97 | locus YBL061C, strain skt5, active compounds read low 0.976 | locus YBR009C, strain hhf1, active compounds read low 0.962 | locus YBR021W, strain FUR4, active compounds read low 0.96 | locus YBR023C, strain chs3, active compounds read low 0.975 | locus YBR171W, strain sec66, active compounds read low 0.978 | locus YBR229C, strain ROT2, active compounds read low 0.997 | locus YBR231C, strain swc5, active compounds read low 0.986 | locus YBR279W, strain paf1, active compounds read low 0.978 | locus YCL011C, strain gbp2, active compounds read low 0.972 | locus YCL016C, strain dcc1, active compounds read low 0.98 | locus YCL029C, strain bik1, active compounds read low 1.01 | locus YCL061C, strain MRC1, active compounds read low 0.953 | locus YCL069W, strain vba3, active compounds read low 0.984 | locus YCR088W, strain abp1, active compounds read low 0.979 | locus YDL005C, strain med2, active compounds read low 0.963 | locus YDL035C, strain GPR1, active compounds read low 0.984 | locus YDL040C, strain nat1, active compounds read low 0.963 | locus YDL074C, strain BRE1, active compounds read low 0.982 | locus YDL101C, strain DUN1, active compounds read low 0.993 | locus YDL134C, strain PPH21, active compounds read low 0.97 | locus YDL185W, strain tfp1, active compounds read low 1.02 | locus YDL192W, strain arf1, active compounds read low 0.997 | locus YDR001C, strain nth1, active compounds read low 0.987 | locus YDR069C, strain doa4, active compounds read low 0.966 | locus YDR101C, strain arx1, active compounds read low 0.987 | locus YDR137W, strain rgp1, active compounds read low 0.925 | locus YDR159W, strain sac3, active compounds read low 0.951 | locus YDR162C, strain NBP2, active compounds read low 0.977 | locus YDR195W, strain ref2 0.985 | locus YDR297W, strain sur2, active compounds read low 0.979 | locus YDR318W, strain mcm21, active compounds read low 0.986 | locus YDR334W, strain swr1, active compounds read low 0.981 | locus YDR335W, strain msn5, active compounds read low 0.987 | locus YDR388W, active compounds read low 1 | locus YDR502C, strain sam2, active compounds read low 0.999 | locus YEL003W, strain gim4, active compounds read low 0.969 | locus YEL037C, strain rad23, active compounds read low 0.983 | locus YEL061C, strain CIN8 (second series), active compounds read low 0.99 | locus YEL061C, strain CIN8, active compounds read low 0.999 | locus YER015W, strain faa2, active compounds read low 0.974 | locus YER016W, strain bim1, active compounds read low 0.976 | locus YER110C, active compounds read low 1.01 | locus YER111C, strain swi4, active compounds read low 0.976 | locus YER155C, strain BEM2 (second series), active compounds read low 0.924 | locus YER155C, strain BEM2, active compounds read low 1.01 | locus YER167W, strain BCK2, active compounds read low 0.991 | locus YFR010W, strain ubp6, active compounds read low 0.985 | locus YGL078C, strain dbp3, active compounds read low 0.996 | locus YGL086W, strain mad1, active compounds read low 0.994 | locus YGL167C, strain pmr1, active compounds read low 0.978 | locus YGL173C, strain kem1, active compounds read low 0.961 | locus YGL227W, strain vid30, active compounds read low 0.982 | locus YGL240W, strain doc1, active compounds read low 0.942 | locus YGL248W, strain PDE1, active compounds read low 0.974 | locus YGL253W, strain hxk2, active compounds read low 0.973 | locus YGR135W, strain pre9, active compounds read low 0.977 | locus YGR229C, strain SMI1, active compounds read low 1.01 | locus YGR252W, strain gcn5, active compounds read low 0.951 | locus YHR013C, strain ard1, active compounds read low 0.978 | locus YHR027C, strain rpn1, active compounds read low 0.975 | locus YHR030C, strain SLT2, active compounds read low 1.01 and 1.03 | locus YHR079C, strain IRE1 (second series), active compounds read low 1 | locus YHR079C, strain IRE1, active compounds read low 1.03 | locus YHR094C, strain hxt1, active compounds read low 1 | locus YHR129C, strain ARP1, active compounds read low 0.985 | locus YHR142W, strain chs7, active compounds read low 0.968 | locus YHR200W, strain rpn10, active compounds read low 1.01 | locus YIL066C, strain RNR3, active compounds read low 0.965 | locus YIL073C, strain SPO22, active compounds read low 1.04 | locus YIL125W, strain kgd1, active compounds read low 1.02 | locus YIR030C, strain dcg1, active compounds read low 0.99 | locus YJL092W, strain hpr5, active compounds read low 0.977 | locus YJL095W, strain BCK1 (second series), active compounds read low 0.983 | locus YJL095W, strain BCK1, active compounds read low 0.962 and 0.998 | locus YJL115W, strain asf1, active compounds read low 0.992 | locus YJL129C, strain trk1, active compounds read low 0.978 | locus YJL134W, strain LCB3, active compounds read low 1.01 | locus YJL154C, strain vps35, active compounds read low 0.983 | locus YJL164C, strain tpk1, active compounds read low 0.96 | locus YJL166W, strain qcr8, active compounds read low 0.95 | locus YJL168C, strain set2, active compounds read low 0.997 | locus YJL187C, strain SWE1 (second series), active compounds read low 0.98 | locus YJL187C, strain SWE1, active compounds read low 0.993 | locus YJR043C, strain POL32, active compounds read low 0.979
